# The list is not random: actives were taken first. Their share in the collection is about 7.1%.
# SW480 rereplic: inducers of DNA re-replication in SW480 colon cancer cells; Potency, µM (highest dose often 46.1 µM), for inactives: top-dose re-replication activation, hits mostly activators; hit rate 1.8% among 340,000; SW480 DNA re-replication, Hoechst DNA content imaging, 48 h; AID 624297; note: % of control where 0% means no effect; nearly all actives have a fitted effect of over 55% in size
#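 250 cells/well; 23 nL cpd via pin tool; 48 hr, 37 C, 5% CO2; Hoechst 40 min; imager read of total nuclear intensity, ex 405/em 500-530 nm.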
# AT treatment: potential ataxia-telangiectasia treatment; hit rate 0.19% among 320,000; Potency, µM (series often up to 57.5 µM), for the others: at the top dose activation, usual class: activators; F2112 A-T fibroblasts, KAP-1 phosphorylation AlphaLISA; neocarzinostatin DNA damage 30 min before lysis; note: % of control where 0% means no effect; nearly all actives have a fitted effect of over 45% in size
#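 hTERT-immortalized A-T patient fibroblasts (F2112), 500 cells/well in OPTI-MEM, 1% FBS, got compounds for 60 min, then NCS for 30 min at 37C. Lysates were then assayed for phospho-KAP-1 by AlphaLISA (anti-pKAP1 donor, anti-KAP1 acceptor beads), 6 hr at 25C.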
# p53 reactivation: restores transcriptional activity of mutant p53. hit rate 0.063% among 320,000. H1299 p53-A138V BP100-luciferase reporter, luminescence, 24 h. Potency, µM (series often up to 92.2 µM), for inactives: at the top dose activity change, positive = activation, hits mostly activators; note: % of control where 0% means no effect; nearly all actives have a fitted effect of over 45% in size
#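 H1299 (p53-null), stable ts p53-A138V + BP100-Luc; 1000 cells/well, Opti-MEM/10% FBS; cpd 4 pt, 1:5; 24 h, 37 deg C, 5% CO2; detection reagent 10 min RT; luminescence.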
# ELG1 repair inh: inhibitors of ELG1-dependent DNA repair in HEK293T cells; HEK293T ELG1-luciferase reporter, luminescence, 16 h; DNA damage induced by 5-fluorouridine; Potency, µM (doses to about 46.1 µM), without a hit: top-dose activity change, negative = inhibition, usual class: inhibitors; hit rate 2.3% among 330,000; AID 504467; note: % is set by controls: 0 for no effect and ±100 for the full control effect; nearly all actives have a fitted effect of over 55% in size
#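 Cells (2,000 per well) received 5-fluorouridine plus test compound or DMSO and were incubated 16 hr at 37 °C, 5% CO2. Luciferase activity was read by luminescence 30 min after ONE-Glo addition; signal suppression marked inhibition of damage-induced ELG1 function.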
# ELG1 genotox: inducers of genotoxicity in HEK293T ELG1-luciferase cells; hit rate 1.3% among 330,000; HEK293T ELG1-luciferase reporter, luminescence, 16 h; AID 504466; Potency, µM (highest dose often 46 µM), inactives show top-dose activity change, positive = activation, actives largely listed as activators; note: % of control where 0% means no effect; nearly all actives have a fitted effect of over 60% in size
#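 ELG1-luciferase HEK293T cells, 2,000/well; compound pinned in; 16 hr, 37 °C, 5% CO2; ONE-Glo, 30 min RT; luminescence on CCD imager.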
# MCF10A rereplic: DNA re-replication induction in MCF 10a cells | MCF 10A DNA re-replication, Hoechst nuclear intensity, 48 h | Potency, µM (series often up to 46.1 µM), inactives show at the top dose activity, positive = re-replication, actives largely listed as activators | hit rate 2.9% among 350,000; note: % of control where 0% means no effect; nearly all actives have a fitted effect of over 50% in size
# An asterisk follows results filed as active; u = inconclusive; x = no result given; [ ] = remark or other dose. Calls come from the whole dose curve; as a rule, active = well fitted curve in the direction sought with a large enough effect; inconclusive = small, poorly fitted or top-dose-only effect, or another doubt; inactive = no such curve, though single readings can be large; an effect the other way counts as inactive or inconclusive. Potency is the fitted concentration of half-maximal effect.
SMILES,SW480 rereplic,AT treatment,p53 reactivation,ELG1 repair inh,ELG1 genotox,MCF10A rereplic
O=C(Nc1ccc([N+](=O)[O-])cc1)c1ccc(Cn2cc([N+](=O)[O-])cn2)cc1,-165%,-1%,15%,u,-7%,u
COc1cccc(CNC(=O)CN2C(=O)COc3ccc(S(=O)(=O)N4CCC(C)CC4)cc32)c1,-6%,6%,-3%,1%,-2%[9.26 µM],9%
COc1ccc(CCNC(=O)CSCC(=O)Nc2cc(S(C)(=O)=O)ccc2Cl)cc1,7%,0%,5%,0%,0%,-4%
COC(=O)CNc1nc(-c2ccncc2)nc2ccccc12,-1%,-2%,-5%,u,-1%,17%
COc1cccc(-c2csc(NC(=O)C3CC3)n2)c1,0%,2%,u,u,12µM*,15%
COc1ccc(C(C#N)=C2C=CC(=NO)C(C)=C2Cl)cc1,u,x,x,x,x,9%
CC(C)n1c(SCC(=O)Nc2ccccc2N2CCOCC2)nc2c1c(=O)n(C)c(=O)n2C,-1%,x,-9%,u,-3%,7%
CC(C)Sc1nsc2nc(=O)c(/C=C3\C=Nc4ccccc43)c(N)n12,u,-10%,u,1%,0%,18µM*
O=C1NC[C@@H](c2ccccc2)OC(=O)[C@@H](Cc2ccc(F)cc2)CC/C=C/C[C@H]1CC(=O)N(CCO)Cc1ccccc1,4.6µM*,4%,4%,13µM*,-5%,u
CCN(CC)CCCNc1ccc2ncn3c4ccc(O)cc4c(=O)c1c23,7.3µM*,x,x,x,x,u
CCOC(=O)COc1ccccc1/C=C\[N+](=O)[O-],4.1µM*,-4%,-18%,u,u,u
CC(NC(=O)OCc1ccccc1)C(=O)Oc1cc2oc(=O)cc(-c3ccccc3)c2cc1Cl (configuration not stated),u,0%,-18%,21µM*,-9%,18µM*
COc1ccc(S(=O)(=O)Oc2c(OC)cc(C(=S)N3CCOCC3)cc2OC)cc1,-3%,-3%,-16%,-14%,-3%,-3%
CCN1CCN(c2nc3c(C)cccn3c(=O)c2C=C(C#N)C#N)CC1,0%,11%,-4%,u,0%,-15%
CCn1c2ccccc2c2cc(/C=N/NC(=O)c3cccc(C)c3)ccc21,u,-4%,-10%,u,-3%,5.8µM*
COc1ccc(CCNC(=O)CN(CCc2ccccc2)S(C)(=O)=O)cc1OC,6%,-2%,0%,-6%,-2%,-1%
CC(=O)N1CCOc2ccc(S(=O)(=O)N3CC(C)CC(C)C3)cc21 (configuration not stated),u,6%,-3%,10%,-1%[9.26 µM],0%
Cc1cc(C(=O)OCC(=O)NNC(=O)c2cccs2)ccc1[N+](=O)[O-],12µM*,-9%,6%,20%,0%,u
CCN1C[C@@H]2[C@@H]3C(=O)N(C)C(=O)[C@@H]3[C@](Cc3ccccc3)(C(=O)OC)N2C1=NC1CCCCC1,u,11%,2%,19%,-4%,-34%
COc1ccc2c(c1)C(CC(=O)NN)CCC2 (configuration not stated),13µM*,x,x,x,x,2.3µM*
CN(C)c1ccc(/C=C2\CCCc3c2nc2ccccc2c3C(=O)O)cc1,23%,-4%,u,u,12µM*,18µM*
CC(=O)c1sc(NC(=O)c2ccc(C)c(C)c2)nc1C,-2%,0%,u,u,5%,4%
Fc1ccc2c(Cl)c(-c3nnc(-c4cccs4)o3)sc2c1,-5%,-4%,u,u,0.65µM*,0%
CCOc1ccccc1NC(=O)CCCNC(=O)Cn1cnc2sc(C)c(C)c2c1=O,-2%,4%,-3%,-14%,-4%,3%
Cc1ccccc1-c1ccnc2[nH]n(-c3ccccc3)c(=O)c12,0%,0%,7%,5%,0%,15%
SMILES,SW480 rereplic,AT treatment,p53 reactivation,ELG1 repair inh,ELG1 genotox,MCF10A rereplic
COCCNC(=O)Cc1c(C)c2c(cc(C)c3c(C)coc32)oc1=O,11%,-5%,-4%,7%,2%,-3%
COc1ccc(NC(=O)c2cccnc2)c([N+](=O)[O-])c1,16µM*,-3%,22%,4%,0%,u
COc1ccc(NC2CCCN(C(=O)c3cc4ncccn4n3)C2)cc1 (configuration not stated),3%,-13%,18%,u,13%,5%
COc1cc(CCC(=O)OCC(=O)Nc2sccc2C(N)=O)cc(OC)c1OC,16µM*,9%,4%,-9%,-2%,-20%
COc1ccc(-c2c(C#Cc3ccc(N(C)C)cc3)c3ccccc3n2C)cc1,u,9%,u,u,8%,u
O=C(N/N=C\c1cccc(OC(=O)c2ccco2)c1)c1ccc2c(c1)OCO2,u,-3%,u,u,15µM*,-66%
COc1ccc(-n2ncc(Cl)c(Cl)c2=O)cc1,3%,-9%,-13%,u,-22%,0.82µM*
Fc1cccc(F)c1/C=N/NC(=S)Nc1cccnc1,0%,-1%,4%,-6%,0%,-1%
CCSC1(SCC)N=C(N)C2(C#N)C(c3ccc(OC)c(OC)c3OC)C12C#N (configuration not stated),u,-6%,-33%,15µM*,11%,9.2µM*
Cc1ccc2c(Cl)c(C(=O)Nc3cccnc3)sc2c1,u,17%,25%,8.2µM*,0%,u
O=C(c1cc(-c2ccc(Br)cc2)on1)N1CCOCC1,1%,6%,u,u,3.7µM*,1%
Cc1ccc(S(=O)(=O)N/N=C/c2ccccc2O)cc1[N+](=O)[O-],-1%,-2%,5%,8%,11%,12%
Cc1cc(NCCNC2=CC(=O)CCC2)nc2ccccc12,-5%,-1%,0%,13%,-1%,-4%
CC1COc2ccccc2N1S(=O)(=O)c1cc(Cl)ccc1Cl (configuration not stated),2%,-1%,12%,u,-4%,u
CN(C)S(=O)(=O)c1ccc(C(=O)NNC(=O)C23CC4CC(CC(C4)C2)C3)cc1,-2%,-8%,2%,0%,1%,-4%
Cc1cc(-c2nnc(CCC(=O)NCc3cc(F)cc(C(F)(F)F)c3)o2)no1,11%,20%,30%,u,u,5%
CCNc1nc(Oc2ccc(OC)cc2)cc(C(F)(F)F)n1,4%,1%,-2%,8%,0%,10%
O=C(NCc1ccc(Cl)cc1)C(=O)NCC1OCCN1S(=O)(=O)c1cc(F)ccc1F (configuration not stated),u,13%,20%,-15%,3%,10%

# Bioassay records deposited in PubChem by National Center for Advancing Translational Sciences (NCATS).
